Screening results as filed in PubChem BioAssay.
Most compounds without a hit are left out; they make up all but 1.2% or so of the library.
RGS4-Gao reg: modulates binding of RGS4 to human Galphao; binding response (% of control), % at 10 µM; Multiplexed bead flow cytometry; actives lie on both sides; 0.33% of 220,000 active; in the data active = binding response below about 49% or above about 150%; inactive = in between;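 note: fluorescent Galphao activated with aluminum fluoride binding bead-coupled RGS4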
Target sequence (P09471 whole entry, looked up): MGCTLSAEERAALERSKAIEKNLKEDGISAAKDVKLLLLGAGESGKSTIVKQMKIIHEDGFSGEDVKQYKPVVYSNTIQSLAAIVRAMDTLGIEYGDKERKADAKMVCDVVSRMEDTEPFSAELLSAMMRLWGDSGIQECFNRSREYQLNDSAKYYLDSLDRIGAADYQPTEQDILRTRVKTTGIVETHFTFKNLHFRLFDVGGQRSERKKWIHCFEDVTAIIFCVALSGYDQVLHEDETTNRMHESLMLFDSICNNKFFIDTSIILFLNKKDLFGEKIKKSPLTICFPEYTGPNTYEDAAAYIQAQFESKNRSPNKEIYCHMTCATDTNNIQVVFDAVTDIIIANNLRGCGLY
RGS8-Gao reg: modulates binding of RGS8 to human Galphao; multiplexed bead flow cytometry; actives lie on both sides; AID 1423; response (percent of control binding), % at 10 µM; 0.34% of 220,000 active; P09471; in the data active = response below about 60% or above about 140%; inactive = in between;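 note: Galphao activated as the GDP aluminium fluoride complex binding bead-coupled RGS8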
RGS7-Gao: human RGS7-Galphao interaction regulation; binding response (% of control), % at 10 µM; 0.35% of 220,000 active; P09471; Multiplexed bead flow cytometry, RGS7-Galphao binding; actives lie on both sides; in the data active = binding response below about 49% or above about 150%; inconclusive = no clear call, values can overlap the other calls; inactive = in between;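 note: fluorescent Galphao held in activated GDP-AlF4 state binding bead-coupled RGS7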
RGS16-Gao: modulates binding between human RGS16 and Galphao; binding response (% of control), % at 10 µM; 0.38% of 220,000 active; O15492+P09471; AID 1441; bead-based flow cytometry RGS16-Galphao binding, fluorescence; actives lie on both sides;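 note: Galphao activated by GDP with aluminum fluoride before binding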
Target sequence (O15492 whole entry, looked up): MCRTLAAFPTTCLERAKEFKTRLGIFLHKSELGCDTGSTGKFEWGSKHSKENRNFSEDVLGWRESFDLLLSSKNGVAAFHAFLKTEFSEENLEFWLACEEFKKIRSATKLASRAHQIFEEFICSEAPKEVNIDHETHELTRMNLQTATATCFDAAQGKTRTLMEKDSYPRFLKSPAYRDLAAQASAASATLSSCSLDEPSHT
Target sequence (P09471 whole entry, looked up): as the sequence (P09471 whole entry, looked up) above
GSH bead fluor: compound fluoresces at 488/530 nm on GSH beads; fluorescence (KMESF) at 10 µM; GSH beads flow cytometry, compound fluorescence 488/530 nm; stronger effect = higher value; 0.25% of 190,000 active; in the data active = fluorescence above about 89;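 note: glutathione beads carrying GST-tagged Bcl family fusion proteins plus one bare bead set; values are compound well signal with DMSO vehicle wells as background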
Avidin fluor: compound fluoresces at 488/530 nm on avidin beads; compound fluorescence 488/530 nm, flow cytometry; stronger effect = higher value; fluorescence (KMESF) at 10 µM; 0.38% of 220,000 active; AID 1775; in the data active = fluorescence above about 47
RGS4-Gao HTS: RGS4-Galphao interaction regulator (human). shares compounds with RGS16-Gao. multiplexed bead flow cytometry, RGS–Galpha-o binding. RGS4–Galpha-o binding response, % at 10 µM. 99% of 1,600 active. AID 1504;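 note: fluorescently labeled Galpha-o bound to GDP with aluminium fluoride binding biotinylated RGS beads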
Biotin-avidin: biotin-avidin bead binding disruption counter-screen; shares compounds with RGS16-Gao; streptavidin beads, fluorescein-biotin binding, flow cytometry; inhibition, % at 10 µM; 1,700 tested, under 10 active; AID 1783;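 active = inhibition above 50%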;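 note: median green fluorescence of gated singlet beads compared with DMSO control wells; 0% = DMSO wells and 100% = complete loss of bead fluorescence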
RGS8-Gao confirm: confirmation of regulators of human RGS8-Galphao interaction; AID 1836; binding response (% of control), % at 10 µM; bead-based flow cytometry RGS8-Galphao binding, fluorescence; actives lie on both sides; shares compounds with RGS16-Gao; 3% of 1,700 active; in the data active = binding response below about 72% or above about 130%; inactive = in between;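 note: Galphao activated as GDP AlF4 complex before binding bead RGS8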
RGS7-Gao confirm: RGS7-Galphao interaction regulation, single point confirmation; shares compounds with RGS16-Gao; bead-based flow cytometry RGS7-Galphao binding; actives lie on both sides; response (percent of control binding), % at 10 µM; 7.8% of 1,700 active; AID 1837; in the data active = response below about 75% or above about 130%; inactive = in between;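 note: fluorescent Galphao activated with GDP and aluminum fluoride binding bead-coupled RGS7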
RGS16-Gao single: confirmation of regulators of human RGS16-Galphao interaction; bead-based flow cytometry, RGS16-Galphao binding; actives lie on both sides; 4% of 1,700 active; shares compounds with RGS16-Gao; response (% of control binding), % at 10 µM; in the data active = response below about 74% or above about 130%; inactive = in between;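 note: Galphao activated as the GDP aluminium fluoride complex binding bead-coupled RGS16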
RGS4-Gao confirm: confirmation of regulators of human RGS4-Galphao interaction; 4% of 1,700 active; binding response (% of control), % at 10 µM; RGS4-Galphao binding, multiplexed bead flow cytometry; actives lie on both sides; shares compounds with RGS16-Gao; AID 1840; in the data active = binding response below about 74% or above about 130%; inactive = in between
RGS19-Gao conf: confirmation of regulators of human RGS19-Galphao interaction; shares compounds with RGS16-Gao; 5% of 1,700 active; AID 1841; bead-based flow cytometry RGS19-Galphao binding; actives lie on both sides; response (percent of control binding), % at 10 µM; in the data active = response below about 50% or above about 160%; inactive = in between;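 note: 100% = no compound control and 0% = blank background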
Active calls of the source: *; [ ] = dose if it differs, or a comment. Unless noted, the rule behind the calls is not given here.

Screening O=c1[nH]c(C2CCCN(S(=O)(=O)c3ccc(F)cc3)C2)nc2c1nnn2Cc1ccccc1 (stereo unspecified) returned RGS4-Gao reg 106, RGS8-Gao reg 103, RGS7-Gao 105, RGS16-Gao 106, GSH bead fluor 14 and Avidin fluor 10.
For O=C(NCc1ccccc1)c1cnsn1 the results were RGS4-Gao reg 24*, RGS8-Gao reg 13*, RGS7-Gao 9.6*, RGS16-Gao 6.7*, GSH bead fluor 13, Avidin fluor 1, Biotin-avidin -1, RGS8-Gao confirm 103, RGS7-Gao confirm 102, RGS16-Gao single 102, RGS4-Gao confirm 102 and RGS19-Gao conf 93.
Cc1ccc2[nH]c3c(c2c1)CC/C(=C/c1ccccc1)C3=O was read as RGS4-Gao reg 113, RGS8-Gao reg 96, RGS7-Gao 214*[activator], RGS16-Gao 129, GSH bead fluor 13, Avidin fluor 194*, RGS4-Gao HTS 113*, Biotin-avidin 4, RGS8-Gao confirm 94, RGS7-Gao confirm 94, RGS16-Gao single 93, RGS4-Gao confirm 97 and RGS19-Gao conf 97.
`CCNC(=S)N(Cc1ccc(OC)cc1)C1CC(=O)N(c2ccc(OCC)cc2)C1=O` (stereo unspecified) gave GSH bead fluor 18, Biotin-avidin 0, RGS8-Gao confirm 102, RGS7-Gao confirm 108, RGS16-Gao single 107, RGS4-Gao confirm 103 and RGS19-Gao conf 99.
`N#Cc1ccccc1S(=O)(=O)N1CCN(c2cnccn2)CC1` gave RGS4-Gao reg 100, RGS8-Gao reg 102, RGS7-Gao 97, RGS16-Gao 101, GSH bead fluor 20 and Avidin fluor 8.
`CCN1CCN(C(=O)C2CCN(S(=O)(=O)c3cccc4cccnc34)CC2)CC1` gave RGS4-Gao reg 104, RGS8-Gao reg 120, RGS7-Gao 115, RGS16-Gao 192*[activator], GSH bead fluor 20, Avidin fluor 13, RGS4-Gao HTS 104*, Biotin-avidin -1, RGS8-Gao confirm 101, RGS7-Gao confirm 100, RGS16-Gao single 105, RGS4-Gao confirm 103 and RGS19-Gao conf 103.
O=C(NCc1ccccc1)c1ccc(C(=O)N(C2CCCCC2)C2CCCCC2)cc1 was read as GSH bead fluor 41, Biotin-avidin -1, RGS8-Gao confirm 93, RGS7-Gao confirm 86, RGS16-Gao single 90, RGS4-Gao confirm 93 and RGS19-Gao conf 86.
For COC(=O)c1cc(NC(=O)c2ccccc2)c(=O)oc1/C=C/Nc1ccc(Oc2ccccc2)cc1 the results were RGS4-Gao reg 215*[activator], RGS8-Gao reg 114, RGS7-Gao 211*[activator], RGS16-Gao 205*[activator], GSH bead fluor 161*, Avidin fluor 80*, Biotin-avidin -1, RGS8-Gao confirm 125*[activator], RGS7-Gao confirm 399*[activator], RGS16-Gao single 260*[activator], RGS4-Gao confirm 284*[activator] and RGS19-Gao conf 420*[activator].
Cc1cc(C(=O)CSc2nc3ccccc3c(=O)n2C)c(C)n1Cc1ccc2c(c1)OCO2 was read as RGS4-Gao reg active[activator], RGS7-Gao 121, RGS16-Gao active[activator], GSH bead fluor 12, Avidin fluor 152*, Biotin-avidin 0, RGS8-Gao confirm 95, RGS7-Gao confirm 92, RGS16-Gao single 96, RGS4-Gao confirm 96 and RGS19-Gao conf 116.
Cc1cccnc1NC(=O)C1CCCN(S(=O)(=O)c2ccc3c(c2)oc(=O)n3C)C1 (stereo unspecified) was read as RGS4-Gao reg 116, RGS8-Gao reg 142*[activator], RGS7-Gao 114, RGS16-Gao 229, GSH bead fluor 19, Avidin fluor 7, RGS4-Gao HTS 116*, Biotin-avidin 0, RGS8-Gao confirm 101, RGS7-Gao confirm 101, RGS16-Gao single 99, RGS4-Gao confirm 101 and RGS19-Gao conf 98.
COc1ccccc1N1CCN(C(=O)CSc2nc(-c3ccccc3)cc(=O)[nH]2)CC1 was read as RGS4-Gao reg 100, RGS8-Gao reg 101, RGS7-Gao 97, RGS16-Gao 103, GSH bead fluor 22 and Avidin fluor 29.
`Cc1ccc(C(=O)C2CCOC(C)(C)C2)cc1` (stereo unspecified) gave RGS4-Gao reg 102, RGS8-Gao reg 101, RGS7-Gao 99, RGS16-Gao 102, GSH bead fluor 18 and Avidin fluor 11.
Screening CCC(=O)c1ccc(OCC(=O)N2CCc3cc(OC)c(OC)cc3C2)cc1 returned RGS4-Gao reg -33*, RGS8-Gao reg 9.6*, RGS7-Gao -12*, RGS16-Gao -36*, GSH bead fluor 28, Avidin fluor -3, Biotin-avidin -2, RGS8-Gao confirm 102, RGS7-Gao confirm 96, RGS16-Gao single 97, RGS4-Gao confirm 100 and RGS19-Gao conf 128.
CCN(CC)Cc1c(-c2ccccc2)[nH]c2ccc(C)cc2c1=O was read as RGS4-Gao reg 110, RGS8-Gao reg 142*[activator], RGS7-Gao 104, RGS16-Gao 409, GSH bead fluor 36, Avidin fluor 2, RGS4-Gao HTS 110*, Biotin-avidin -3, RGS8-Gao confirm 107, RGS7-Gao confirm 100, RGS16-Gao single 107, RGS4-Gao confirm 102 and RGS19-Gao conf 91.
COc1ccc(CNC(=O)COC(=O)C2CCC(C(C)(C)C)CC2)cc1 (stereo unspecified) was read as RGS4-Gao reg 101, RGS8-Gao reg 103, RGS7-Gao 101, RGS16-Gao 108, GSH bead fluor 12 and Avidin fluor 12.
Screening COC(=O)c1nnn(-c2nonc2N)c1CSc1nnc(N)s1 returned RGS4-Gao reg 99, RGS8-Gao reg 98, RGS7-Gao 96, RGS16-Gao 97, GSH bead fluor 20 and Avidin fluor 5.
For CCOc1ccc(-n2nc3c(SCCN4CCCC4)nnc(C)c3c2C)cc1 the results were RGS4-Gao reg 183*[activator], RGS8-Gao reg 121, RGS7-Gao 210*[activator], RGS16-Gao 202*[activator], GSH bead fluor 12, Avidin fluor 40, Biotin-avidin 0, RGS8-Gao confirm 99, RGS7-Gao confirm 88, RGS16-Gao single 97, RGS4-Gao confirm 91 and RGS19-Gao conf 92.
